Measurements reported in PubChem BioAssay AID880 (National Center for Advancing Translational Sciences (NCATS), 2007).
The campaign covered roughly 230,000 compounds. About 1,000 (0.43%) were called active. Calls come from the whole dose curve; as a rule, active = well fitted inhibition curve with a large enough effect (not every such curve was filed as active); inactive = no such curve, though single readings can be large or run the other way. The entries come from a sample that favours actives as a whole. A call without a number means that no potency is given here.
Note: nearly all actives have a fitted effect of over 30% in size.
Potency is the fitted concentration of half-maximal effect.

These compounds were tested against Guanine nucleotide-binding protein G(i) subunit alpha-1 (Homo sapiens) (UniProt P63096) (assay: qHTS Assay for Inhibitors of RGS12 GoLoco Motif Activity (Red Fluorophore)). Conditions: Gai1:RGS12 GoLoco peptide FP, rhodamine, 10 min; series mostly up to 61.6 µM.
Sequence of Guanine nucleotide-binding protein G(i) subunit alpha-1 (Homo sapiens) (P63096 whole entry, looked up): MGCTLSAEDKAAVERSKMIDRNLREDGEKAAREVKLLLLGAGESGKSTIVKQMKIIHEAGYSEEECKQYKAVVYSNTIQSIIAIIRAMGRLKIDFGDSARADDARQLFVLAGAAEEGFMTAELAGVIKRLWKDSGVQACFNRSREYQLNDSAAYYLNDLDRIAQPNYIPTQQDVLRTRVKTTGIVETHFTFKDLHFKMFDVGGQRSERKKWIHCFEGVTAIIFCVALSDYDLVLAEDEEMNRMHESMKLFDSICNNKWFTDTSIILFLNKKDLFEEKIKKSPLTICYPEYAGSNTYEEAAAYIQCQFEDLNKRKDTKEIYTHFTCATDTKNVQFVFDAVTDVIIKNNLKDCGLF
With COC(=O)c1ccccc1NC(=S)NC(=O)c1ccccc1F the Potency was “inactive”.
In the case of O=C(NCCc1c[nH]c2ccccc12)c1cc2ccccc2oc1=O, the Potency is reported as “inactive”.
With Cc1ccccc1CN1C[C@@H]2C[C@@H](c3ccc4nsnc4c3)N3CCC[C@@]23C1=O the Potency was “inactive”.
For N#C/C(=C/c1ccc(N2CCCCC2)o1)C(=O)NCCc1c[nH]c2ccccc12, the Potency was “inactive”.
For COc1ccc2c(-c3ccccc3)cc(SCC(=O)N(C)C3CCS(=O)(=O)C3)nc2c1 (stereo not drawn), the Potency was “inactive”.
For O=C(C1=C[C@H](C2CC2)C[C@H](OCc2ccc(CO)cc2)O1)N1CCN(Cc2ccccc2)CC1, the Potency was “inactive”.
With Cc1ccc(Nc2cc(C)nc3c(C)ccc([N+](=O)[O-])c23)cc1 the Potency was “inactive”.
CCOC(=O)c1cnc(SC)nc1Sc1ccc(Cl)cc1Cl was tested, and the Potency was “inactive”.
With COc1ccc(-c2nc(CS(=O)CC(=O)NCc3ccccn3)c(C)o2)cc1 (stereo not drawn) the Potency was 14.1 µM (active).
In the case of O=C(c1ccncc1)N1CCN(c2ccc3ccccc3n2)CC1, the Potency is reported as “inactive”.
In the case of Cc1ccccc1NC(=S)Nc1cccc([N+](=O)[O-])c1, the Potency is reported as “inactive”.
Cc1ccccc1CN(c1ccc(C(=O)NCC2CCCO2)cc1)S(C)(=O)=O (stereo not drawn) was tested, and the Potency was “inactive”.
In the case of CCOC(=O)c1cc2n(c1N)-c1ccccc1C2=O, the Potency is reported as 17.8 µM (active).
With CCN1C(=O)c2cccc3c(N)ccc1c23 the Potency was “inactive”.
NCCCCC(N)C(=O)O (stereo not drawn) was tested, and the Potency was “inactive”.
For CN(c1ccccc1)S(=O)(=O)c1cc(C(=O)Nc2nc3ccccc3[nH]2)ccc1Cl, the Potency was “inactive”.
For O=C(CSc1ncnc2c1cnn2CCc1ccccc1)Nc1ccc(F)cc1, the Potency was “inactive”.
With COC(=O)[C@@H]1CC2=CC(=O)CC[C@]2(C)[C@@]23O[C@@H]2C[C@@]2(C)[C@@H](CC[C@@]24CCC(=O)O4)[C@H]13 the Potency was “inactive”.
For NC(=O)c1sc(-c2ccsc2)cc1N, the Potency was “inactive”.
For Cc1ccnc(-n2sc3ccccc3c2=O)n1, the Potency was 14.1 µM (active).
CCCCCCCC[n+]1cccc(C(=O)N2c3c(nc(N)[nH]c3=O)NC(C)C2C)c1 (stereo not drawn) was tested, and the Potency was 11.2 µM (active).
C=CCSc1nc(N)cc(=O)[nH]1 was tested, and the Potency was “inactive”.
O=C(O)/C=C/c1ccc(OCCCF)cc1 was tested, and the Potency was “inactive”.
